# This is part of a sample that, as a whole, favours compounds with a hit. Of some 83,000 tested, about 20% had one in any assay.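 Single-dose data. Exposure time 48 hours. Values below 10 considered active.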 Unmarked numbers belong to inactive results. Calls of active or inactive are those of the source.
# Experiments:
# Assay in all cases: NCI-60 one-dose screen, 48 h (100 = growth as untreated, 0 = no growth, -100 = all killed)
# Conditions in all cases: 10 µM unless noted
# SK-MEL-2 melanoma = test system: SK-MEL-2 melanoma
# EKVX NSCLC = test system: EKVX NSCLC
# SN12C renal = test system: SN12C renal
# UO-31 renal = test system: UO-31 renal
# TK-10 renal = test system: TK-10 renal
# ACHN renal = test system: ACHN renal
# CAKI-1 renal = test system: CAKI-1 renal
# A498 renal = test system: A498 renal
# CCRF-CEM leukemia = test system: CCRF-CEM leukemia
# MOLT-4 leukemia = test system: MOLT-4 leukemia
Compound,growth (SK-MEL-2 melanoma),growth (EKVX NSCLC),growth (SN12C renal),growth (UO-31 renal),growth (TK-10 renal),growth (ACHN renal),growth (CAKI-1 renal),growth (A498 renal),growth (CCRF-CEM leukemia),growth (MOLT-4 leukemia)
O=C(Nc1cccc2ccccc12)NC1CC1,121%,109%,106%,88%,117%,101%,96.5%,112%,97.5%,92.6%
Cn1ccc(=O)c(C(=O)Nc2nsc3ccc([N+](=O)[O-])cc23)c1,55.7%,81.7%,75.3%,28.1%,50%,32.6%,6.88% (active),31.9%,82.7%,83.4%
CCOCCNC1=C(Cl)C(=O)c2ccccc2C1=O,92.3%,106%,100%,105%,125%,110%,115%,94.4%,102%,89.2%
C/C(Cc1ccc(Cl)cc1)=C(\c1ccc(O)cc1)c1ccc(Cl)cc1,90.9%,83.9%,95.1%,85.1%,95.3%,99.5%,84.7%,116%,92.2%,81%
COc1ccc(OC)c(-c2nc(SCC(=O)c3ccc(C#N)cc3)[nH]c(=O)c2C#N)c1,104%,105%,107%,76.9%,103%,97.7%,96.8%,106%,106%,103%
C1CN(SSN2CCOCC2)CCO1,63.1% [100 µM],13.1% [100 µM],-74.7% [100 µM] (active),-37.5% [100 µM] (active),-72.8% [100 µM] (active),-70.1% [100 µM] (active),-48.4% [100 µM] (active),75.8% [100 µM],11.8% [100 µM],50.4% [100 µM]
Clc1cc(Cl)c(Cl)c(-c2nnc(SCc3ccncc3Br)o2)c1,91.8%,84.5%,92.3%,67.4%,117%,94.4%,65.8%,94.8%,77.1%,75.1%
Cn1c(=O)cc2c3c(c(NCCCO)ccc31)C(=O)c1ccccc1-2,73.9%,73.2%,46.8%,13.1%,29.1%,25.3%,44.7%,64.2%,48.3%,19.2%
C=C1C(=O)O[C@H]2[C@H]1CC/C(COC(=O)c1cc3ccccc3s1)=C\CC[C@@]1(C)O[C@@H]21,-67.2% (active),-81.1% (active),-43.9% (active),-94.3% (active),-91.9% (active),-91.3% (active),-72.6% (active),61.9%,-25.3% (active),-4.09% (active)
O=C(O)CCCN1C(=O)/C(=C/c2cn(-c3ccccc3)nc2-c2ccc([N+](=O)[O-])cc2)SC1=S,77.6%,67%,50%,40.2%,78.2%,56.8%,65.1%,88.2%,27.6%,54.5%
CCCCn1c(=O)[nH]c(N)c([C@@H]2c3c([nH]c(=O)n(CCCC)c3=O)Oc3ccc4ccccc4c32)c1=O,89.2%,84.5%,81%,3.72% (active),73.7%,2.15% (active),51.5%,101%,-15.9% (active),-8.45% (active)
Oc1ccc(Cl)cc1/C=N\NC(=S)N/N=C/c1cc(Cl)ccc1O,26.2%,50.3%,45.9%,16.1%,31%,15.3%,-7.22% (active),37.5%,8.57% (active),11.8%
COc1ccc(-c2noc(C(=O)O)c2-c2cc(OC)c(OC)c(OC)c2)cc1,13.8%,44.1%,38.4%,38.8%,46.4%,34.7%,22.6%,31.6%,7.85% (active),25.7%
COc1ccc(-c2cc(-c3ccc(Cl)cc3)c(C#N)c(=O)n2Cc2ccc(C(=O)Nc3ccccc3N)cc2)cc1,79.3%,82.1%,79.1%,40.5%,140%,96.5%,55.8%,84%,42.6%,66.2%
Clc1ccc(/C=N\N=C\c2ccc(Cl)c(Cl)c2)cc1Cl,18.4%,111%,87.3%,77.4%,97.5%,-3.05% (active),33%,108%,83.1%,93.1%
COc1ccccc1NC(=O)N=Nc1c(O)[nH]c2ccccc12,100%,83.9%,93.5%,58.7%,118%,93%,73.3%,90.7%,89.9%,93.4%
COc1ccc(C(=O)N2c3ccccc3Sc3ccccc32)c(OC)c1,38.3%,34%,51.6%,48.3%,55.8%,43.5%,36.8%,5.16% (active),16.5%,12%
Cc1c2cnccc2c(C)c2c1c1cc(C#N)ccc1n2C,-75.4% (active),-3.54% (active),-5.29% (active),-4.29% (active),-13% (active),-2.32% (active),6.63% (active),-65.6% (active),-16.8% (active),-11.2% (active)
O=C(N(c1ccccc1)c1ccccc1)n1cc(I)c2nc(Cl)nc(Cl)c21,70.5%,71.1%,34.8%,54.4%,86.8%,57.9%,39.6%,67.9%,4.32% (active),2.48% (active)
O=[N+]([O-])c1cccc(-c2nc3cc4nc5ccccc5[nH]c4cc3n2)c1,93.4%,99.7%,108%,84.4%,105%,103%,104%,92.1%,111%,92.9%
Cc1cc(C)c2c(c1)N(C)c1ncnc(-n3cnc4cc(C)ccc43)c1CC2C (stereo not given),16.7%,39%,43.1%,33.1%,40%,49.6%,32.8%,6.61% (active),0.648% (active),12.7%
COc1ccc(/C=C/C(=O)c2cc3c(N)c(C(=O)Nc4cccc5ccccc45)sc3nc2C)cc1,70.9%,92.4%,87.5%,62.7%,94.2%,71.8%,48.6%,44.2%,33.6%,100%
CN1C(=O)/C(=C\c2nc([P+](c3ccccc3)(c3ccccc3)c3ccccc3)c(N3CCOCC3)o2)SC1=S,71.5%,92.3%,68.4%,80.4%,106%,102%,91.5%,85.6%,19.9%,81.5%
COC(=O)c1c(C)nc(C)c2c1C(=O)C(Br)=C(NCc1ccccc1)C2=O,27.2%,17%,8.24% (active),46.1%,86.6%,36.9%,51.8%,88.6%,25.5%,13.6%
Cn1ccnc1C(=O)/C=C/c1ccc(C(=O)Nc2ccc(Cl)cc2)cc1,82.4%,8.52% (active),0.398% (active),-74.7% (active),16.9%,-39.9% (active),-2.07% (active),19.5%,8.42% (active),5.13% (active)
Nc1n[nH]c2cccc(C#Cc3cccc(C(=O)Nc4cc(C(F)(F)F)cc(C(F)(F)F)c4)c3)c12,72.2%,92%,61.1%,42.5%,109%,76.3%,96.2%,89.3%,12.1%,35.4%
CC(=O)c1c(C)nc(SCC(=O)Nc2cccc(O)c2)n1-c1ccc(Cl)cc1,104%,96.4%,83.8%,86.3%,107%,107%,90.6%,91.9%,96%,95.4%

# From PubChem BioAssay (NCI)
